Assay [1] can be described thus: compounds binding Alexa647 anti-His antibody – biochemical, small-molecule microarray, 635 nm fluorescence, artefact control for SMM control protein annotation, primary screen (AID 1128).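 Note: score merges feature fluorescence with signal-to-noise for each printed compound spot.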 Conditions: higher = more signal.
In assay [2] the test system is Human papillomavirus type 1a E7 protein (residues 1-88). In words: HPV1a E7 small-molecule binders, primary screen, biochemical, small-molecule microarray, residues 1-88, 635 nm (AID 1129). Conditions: small-molecule microarray binding, fluorescence 635 nm; higher = more signal.
Assay [3] concerns the target Focal adhesion kinase 1 (Homo sapiens) (UniProt Q05397). The assay can be described thus: PTK2 protein binding on printed compound slides – biochemical, small-molecule microarray, 635/667 nm fluorescence, BSA, DTT, primary screen (AID 1130).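 Note: composite of spot emission at 667 nm and signal to noise over triplicate slides.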 The following applies: 635 nm fluorescence, higher = more signal.
Assay [4] has as its system Fibrinogen (Alexa647-labelled). The assay can be described thus: Alexa647-fibrinogen binding to printed small molecules – biochemical, small-molecule microarray, 635/667 nm fluorescence, artefact control for SMM control-protein annotation, profiling panel (AID 1131).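 Note: z-score merges 667 nm fluorescence with per-spot signal-to-noise over triplicate slides.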 Conditions: fibrinogen-A647 binding fluorescence, higher = more signal.
Assay [5] addresses Follistatin (Homo sapiens) (UniProt P19883). In words: FST protein binding to printed compounds – biochemical, small-molecule microarray, 635/667 nm fluorescence, primary screen (AID 1132). The following applies: 635 nm fluorescence, higher = more signal.
For assay [6], the target named is Fibroblast growth factor 2 (Homo sapiens) (UniProt P09038). The assay can be described thus: basic fibroblast growth factor binding to printed compounds – biochemical, small-molecule microarray, 635/667 nm fluorescence, primary screen (AID 1133). The following applies: FGF2, fluorescence 635/667, higher = more signal.
Fibroblast growth factor 2 (Homo sapiens), sequence (P09038 whole entry, looked up): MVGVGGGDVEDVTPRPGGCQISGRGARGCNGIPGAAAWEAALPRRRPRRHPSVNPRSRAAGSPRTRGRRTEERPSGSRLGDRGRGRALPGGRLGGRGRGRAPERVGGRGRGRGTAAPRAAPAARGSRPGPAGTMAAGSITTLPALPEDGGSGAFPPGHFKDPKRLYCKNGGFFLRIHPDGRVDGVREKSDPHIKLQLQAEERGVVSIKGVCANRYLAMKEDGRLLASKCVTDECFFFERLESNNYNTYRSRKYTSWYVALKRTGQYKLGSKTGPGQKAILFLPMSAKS
Assay [7] can be described thus: JC-1 mitochondrial potential readout, lung cancer cells – cell-based, A549, JC-1 fluorescence, basal, 24 h, 100 nL, profiling panel (AID 1138).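 Note: A549 lung adenocarcinoma cells under basal conditions with no added stimulus; test concentration not given here.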 Conditions: higher = more signal.
Assay [8] deals with Lefty1. In words: Lefty1 protein binding to printed compounds – biochemical, small-molecule microarray, 635/667 nm fluorescence, primary screen (AID 1139). The following applies: fluorescence 635/667, higher = more signal.
The subject of assay [9] is wheat germ agglutinin (Triticum aestivum), Alexa647-labelled. The assay can be described thus: Alexa647-WGA lectin binding to printed small molecules – biochemical, small-molecule microarray, 635/667 nm fluorescence, artefact control for SMM control-protein annotation, profiling panel (AID 1140).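 Note: score merges 667 nm feature emission with signal to noise over triplicate slides.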 Conditions: WGA-A647 binding, 635 nm fluorescence, higher = more signal.
The target of assay [10] is Luciferin 4-monooxygenase (Photinus pyralis) (UniProt P08659). The assay can be described thus: inhibition of purified Photinus pyralis luciferase – biochemical, luminescence, purified enzyme, 2006 set, primary screen (AID 1141).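 Note: cell-free assay with purified firefly luciferase at 100 ng per well in PBS; test concentration not given here.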 Conditions: purified firefly luciferase, SteadyGlo luminescence, 30 min; higher = more signal, called active from +8 up or from −8 down.
Luciferin 4-monooxygenase (Photinus pyralis), sequence (P08659 whole entry, looked up): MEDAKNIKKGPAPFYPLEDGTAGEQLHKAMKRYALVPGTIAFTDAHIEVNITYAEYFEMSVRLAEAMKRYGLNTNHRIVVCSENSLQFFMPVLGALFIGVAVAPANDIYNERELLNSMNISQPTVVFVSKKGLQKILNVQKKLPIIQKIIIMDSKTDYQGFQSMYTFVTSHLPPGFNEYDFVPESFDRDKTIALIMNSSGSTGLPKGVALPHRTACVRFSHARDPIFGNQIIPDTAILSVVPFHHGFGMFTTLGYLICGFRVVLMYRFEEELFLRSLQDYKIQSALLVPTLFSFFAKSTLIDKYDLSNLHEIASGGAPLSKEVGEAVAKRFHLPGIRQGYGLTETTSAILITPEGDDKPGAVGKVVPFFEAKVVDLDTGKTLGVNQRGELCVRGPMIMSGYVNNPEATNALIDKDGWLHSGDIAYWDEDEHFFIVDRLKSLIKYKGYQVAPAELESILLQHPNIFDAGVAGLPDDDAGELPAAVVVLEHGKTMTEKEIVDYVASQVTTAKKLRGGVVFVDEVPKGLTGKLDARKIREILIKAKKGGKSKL
Assay [11] deals with Wnt5a (protein binding on small-molecule microarray). The assay can be described thus: small molecules binding Wnt5a protein – biophysical, small-molecule microarray, 635/667 nm fluorescence, primary screen (AID 1142).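 Note: fluorescence read at 667 nm with signal to noise per printed feature.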 Conditions: 635 nm fluorescence, higher = more signal.
Assay [12] is described as follows: ATP-based viability of Huh7 replicon cells – cell-based, CellTiter-Glo luminescence, basal, 48 h, cytotoxicity control for HCV replication inhibitor project, primary screen (AID 1143).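 Note: Huh7 hepatoma cells carrying a hepatitis C replication reporter with no stimulus; test concentration not given here.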 Conditions: higher = more signal, called active from +8 up or from −8 down.
A short description of assay [13]: Pseudomonas biofilm growth suppression – PAO1 strain, BacTiter-Glo luminescence, LB-PBS, primary screen (AID 1144). The following applies: P. aeruginosa PAO1 biofilm, 12 h, higher = more signal.
The nature of assay [14]: basal CRE-LacZ reporter activity in PC12 – cell-based, unstimulated, primary screen (AID 1145). The following applies: no forskolin, luminescence, 4.5 h, higher = more signal, called active from +8 up or from −8 down.
Assay [15] is described as follows: forskolin-driven CRE-LacZ activity in PC12 – cell-based, CRE-LacZ reporter, forskolin-stimulated, primary screen (AID 1146).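 Note: PC12 cells with 6xCRE LacZ reporter stimulated by forskolin 10 µM; beta-galactosidase reporter signal reflecting CREB driven transcription.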 Conditions: luminescence, 4.5 h, higher = more signal, called active from +8 up or from −8 down.
Assay [16] addresses Streptavidin (Streptomyces avidinii) (UniProt P22629). The assay can be described thus: compounds binding control protein streptavidin – biophysical, small-molecule microarray, 635/667 nm fluorescence, artefact control for SMM compound annotation, primary screen (AID 1147).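 Note: signal reflects streptavidin binding to arrayed compounds as a control protein.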 Conditions: higher = more signal.
Assay [17] in a line: probe aInhba binding on compound microarray – biochemical, small-molecule microarray, 635/667 nm fluorescence, primary screen (AID 1148).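 Note: score merges 667nm spot fluorescence with signal-to-noise for antibody binding to printed compounds.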 Conditions: higher = more signal.
Assay [18] has as its target Torsin-1A (Homo sapiens) (UniProt O14656). In words: TOR1A wild-type binding on microarray – cell lysate, small-molecule microarray, lysate, 635/667 nm, primary screen (AID 1149). Conditions: COS7 hTOR1A-WT lysate, 635 nm fluorescence, higher = more signal.
Assay [19] has the same target. The assay can be described thus: torsin A mutant lysate binding on microarrays – cell lysate, small-molecule microarray, COS7 lysate, 635/667 nm fluorescence, primary screen (AID 1150).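 Note: score pools 667 nm emission and signal to noise measuring lysate protein binding.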 The following applies: COS7 hTOR1A mutant lysate, 635 nm fluorescence, higher = more signal.
The subject of assay [20] is Sonic hedgehog protein (Shh). In words: Sonic hedgehog microarray binding compounds – biochemical, small-molecule microarray, 635/667 nm fluorescence, primary screen (AID 1151).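 Note: Shh protein binding to compounds spotted on small-molecule microarray slides; score combines spot fluorescence intensity with signal-to-noise across triplicate slides.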 Conditions: 635 nm fluorescence, higher = more signal.

Molecules are shown by their SMILES. Several values for one entry are separate records, joined by “and”; a condition that tells them apart may be missing. Identical values can stand only once. Where a structure was tested more than once in an assay, its records may differ in their call. Activity calls are given as the source filed them. Unless noted, the rule behind the calls is not given here.

Follistatin (Homo sapiens), sequence (P19883 whole entry, looked up): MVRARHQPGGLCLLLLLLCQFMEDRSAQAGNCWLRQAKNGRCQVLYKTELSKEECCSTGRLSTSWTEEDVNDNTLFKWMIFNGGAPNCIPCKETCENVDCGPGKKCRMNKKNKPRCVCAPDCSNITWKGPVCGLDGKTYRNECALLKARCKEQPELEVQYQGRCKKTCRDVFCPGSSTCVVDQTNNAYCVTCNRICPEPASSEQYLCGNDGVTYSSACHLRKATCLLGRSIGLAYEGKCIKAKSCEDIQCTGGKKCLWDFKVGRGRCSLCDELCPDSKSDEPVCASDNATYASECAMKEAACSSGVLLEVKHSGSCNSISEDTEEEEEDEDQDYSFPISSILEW
Torsin-1A (Homo sapiens), sequence (O14656 whole entry, looked up): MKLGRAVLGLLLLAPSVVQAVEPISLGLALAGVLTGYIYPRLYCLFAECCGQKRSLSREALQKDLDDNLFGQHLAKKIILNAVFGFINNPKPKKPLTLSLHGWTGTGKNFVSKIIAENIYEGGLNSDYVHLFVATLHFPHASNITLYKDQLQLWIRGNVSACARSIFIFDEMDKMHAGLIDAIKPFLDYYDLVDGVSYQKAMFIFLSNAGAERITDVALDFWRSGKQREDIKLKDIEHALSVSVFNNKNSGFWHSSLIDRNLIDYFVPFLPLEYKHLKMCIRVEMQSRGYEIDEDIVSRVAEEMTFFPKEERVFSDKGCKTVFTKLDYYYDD
Focal adhesion kinase 1 (Homo sapiens), sequence (Q05397 whole entry, looked up): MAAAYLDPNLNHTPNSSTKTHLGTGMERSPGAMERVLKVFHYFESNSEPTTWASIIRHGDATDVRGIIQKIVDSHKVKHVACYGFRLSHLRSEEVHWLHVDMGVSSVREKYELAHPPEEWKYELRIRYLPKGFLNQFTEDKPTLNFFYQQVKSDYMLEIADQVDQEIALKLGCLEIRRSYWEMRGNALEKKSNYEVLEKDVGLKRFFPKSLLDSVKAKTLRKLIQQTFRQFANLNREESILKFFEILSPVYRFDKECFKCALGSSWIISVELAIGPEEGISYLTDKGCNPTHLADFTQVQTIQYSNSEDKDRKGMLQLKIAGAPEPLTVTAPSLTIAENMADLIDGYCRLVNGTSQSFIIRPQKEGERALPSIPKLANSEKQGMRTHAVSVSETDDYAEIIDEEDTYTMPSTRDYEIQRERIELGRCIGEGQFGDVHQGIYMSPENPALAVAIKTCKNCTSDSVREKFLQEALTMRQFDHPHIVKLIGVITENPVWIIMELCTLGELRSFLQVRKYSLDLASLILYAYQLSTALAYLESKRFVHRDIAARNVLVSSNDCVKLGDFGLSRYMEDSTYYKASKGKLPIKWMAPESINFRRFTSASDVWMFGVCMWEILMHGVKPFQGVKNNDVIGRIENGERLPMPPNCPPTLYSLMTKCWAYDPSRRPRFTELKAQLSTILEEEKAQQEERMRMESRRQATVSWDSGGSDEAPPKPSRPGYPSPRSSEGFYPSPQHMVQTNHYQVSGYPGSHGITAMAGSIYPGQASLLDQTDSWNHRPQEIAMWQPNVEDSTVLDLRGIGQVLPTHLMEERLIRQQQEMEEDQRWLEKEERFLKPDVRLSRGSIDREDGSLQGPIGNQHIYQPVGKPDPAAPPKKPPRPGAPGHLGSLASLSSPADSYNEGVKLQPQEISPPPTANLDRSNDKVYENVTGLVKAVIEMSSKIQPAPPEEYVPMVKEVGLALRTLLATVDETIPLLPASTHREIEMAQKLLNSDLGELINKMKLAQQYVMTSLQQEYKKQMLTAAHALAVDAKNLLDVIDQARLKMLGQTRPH
Streptavidin (Streptomyces avidinii), sequence (P22629 whole entry, looked up): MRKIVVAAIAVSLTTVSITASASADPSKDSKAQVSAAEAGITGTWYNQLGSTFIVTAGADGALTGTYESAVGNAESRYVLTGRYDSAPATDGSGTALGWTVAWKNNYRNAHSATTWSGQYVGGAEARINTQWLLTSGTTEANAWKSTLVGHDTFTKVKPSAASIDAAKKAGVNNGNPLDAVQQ

For `C=CCN1C(=O)[C@]2(O[C@H](CCn3cc(CCO)nn3)[C@@H]([Si](C)(C)c3ccc(OC)cc3)[C@@H]2C)c2cc(N3C(=O)c4cccc5cccc3c45)ccc21`, the composite z-score is 0.783 and 1.59 in assay [1]; 1.14 and 1.08 in [2]; 0.216 and 0.369 in assay [3]; 0.57 and 0.583 in assay [4]; 0.687 and 0.0673 in assay [5]; 0.296 and 0.381 in assay [6]. Besides, the composite z-score was 0.794 and 0.721 in assay [8]; 0.532 and 0.53 in assay [9]; 0.684 and 0.279 in assay [11]; 0.377 and 0.732 in [16]; -0.0719 and -0.0986 in assay [17]; 0.317 and 0.0769 in [18]. Besides, the composite z-score in [19] was 0.398 and 0.254; in assay [20], 1.21 and 1.38. The z-score in [7] is -1.09 and -0.743; in assay [10], -0.511 (inactive) and 0.185 (inactive); in [12] it was -8.04 (active) and -7.97 (inactive); in assay [13], -0.475 (inactive) and -0.111 (inactive); in assay [14], 29.7 (active) and 37.9 (active); in assay [15] it was -4.15 (inactive) and -3.89 (inactive).
With `CCOC(=O)[C@@H]1CC=C2CC1C(=O)N1CCC[C@@H]1[C@H]2O[Si](C)(C)C(C)(C)C` (stereo not given in full), the composite z-score was -1.02 and -0.542 in assay [1]; -0.419 and -0.434 in [2]; -0.758 and -0.489 in assay [3]; -0.454 and -1.61 in [4]; -0.76 and -0.645 in assay [5]; -0.424 and -0.469 in assay [6]. Further, the composite z-score in assay [8] was -0.224 and -0.132; in assay [9], -0.992 and -0.976; in assay [11], -0.12 and -0.752; in assay [16], -0.759 and -2.05; in [17], 0.027 and -0.319; in assay [18], -0.408 and -2.35. The composite z-score in [19] is -0.0943 and -2.33; in assay [20] it was -0.085 and -0.0655. The z-score in [7] was -0.827 and -0.338; in assay [10] it was 0.0411 (inactive) and 0.838 (inactive); in assay [12], 0.856 (inactive) and -3.46 (inactive); in [13], 0.318 (inactive) and 0.0257 (inactive); in [14], -0.692 (inactive) and -1.5 (inactive); in assay [15], 1.25 (inactive) and -1.04 (inactive).
`C=C[C@@H](C)[C@@H](O)c1ccc(OCCO)cc1`: the composite z-score was -0.641 and -0.244 in assay [1]; -0.66 and -0.875 in [2]; -0.467 and -1.08 in assay [3]; -1.87 and -1.43 in assay [4]; -1.14 and -0.506 in [5]; -2.62 and -0.83 in assay [6]. For the same molecule, the composite z-score is -1.33 and -1.19 in [8]; -0.616 and -0.2 in [9]; -1.29 and -1.06 in assay [11]; -1.1 and -0.908 in assay [16]; -0.312 and -0.213 in assay [17]; -3.3 and -3.39 in [18]. In addition, the composite z-score in assay [19] was -2.66 and -2.95; in [20], -1.39 and 0.319. Further, the z-score in assay [7] is -0.0607 and 0.803; in assay [10], -5.97 (inactive) and -7.19 (inactive); in assay [12], -0.295 (inactive) and -0.245 (inactive); in [13] it was -0.828 (inactive) and -0.12 (inactive); in assay [14], 0.105 (inactive) and 1.46 (inactive); in [15], -0.466 (inactive) and -0.637 (inactive).
`CCOC(=O)CCN1C(=O)[C@H]2[C@H]3[C@H](O)[C@H](O)CC(=NNC(=O)OCC)[C@@H]3CC[C@H]2C1=O`: the composite z-score is -0.23 in [1]; 0.364 in assay [2]; 0.366 in [3]; 0.384 in assay [4]; -0.124 in [5]; 0.447 in assay [6]. Also, the composite z-score was -0.0407 in assay [8]; -0.368 in assay [9]; 0.201 in [11]; -0.283 in assay [16]; -0.0791 in [17]; 0.274 in [18]. Further, the composite z-score in assay [19] amounted to 0.608; in [20] it was 0.188. Also, the z-score is 0.167 in assay [7]; 0.406 (inactive) in [10]; 0.0243 (inactive) in assay [12]; -0.129 (inactive) in [13]; 0.796 (inactive) in [14]; 0.261 (inactive) in [15].

These data come from PubChem BioAssay.
